# Columns and labels:
# Experiment in all cases: DAPPL (digital affinity profiling via proximity ligation, sequencing); 10 mM Tris-HCl pH 7.5, 50 mM NaCl, 1 mM DTT, 4% glycerol, room temperature, 30 min; GST-TFs on glutathione beads, 16-mer random dsDNA library, 0.1% formaldehyde crosslink after washing; high values mean tight binding
# HSF1 = HSF1 (Homo sapiens, UniProt Q00613 1-529); conditions: protein: recombinant; tags: N-terminal GST; chain copies: 3; dsDNA, one strand shown
# Summary of the method: (§1)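 In yeast, human transcription factors were expressed with a GST fusion, then pulled down on glutathione beads and given DNA barcodes. Pooled with a tag-only sample, they were exposed to 200 nmole of a 16-mer random double-stranded DNA library (Tris/NaCl/DTT/glycerol buffer, room temperature, 30 min), washed, crosslinked with 0.1% formaldehyde, proximity-ligated using BsaI/T4 ligase for 1 h at 37 °C, PCR-amplified and read on an Illumina NextSeq500. Each hexamer's frequency of reads for a factor, divided by the matching frequency for the tag-only sample, gives the binding signal.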
# SPI1 = SPI1 (Homo sapiens, UniProt P17947 1-270); conditions: protein: recombinant; tags: N-terminal GST; dsDNA, one strand shown
# Summary of the method: as §1
# SPIC = target: T1, SPIC (Homo sapiens, UniProt Q8N5J4 1-248); conditions: protein: recombinant; tags: N-terminal GST; dsDNA, one strand shown
# T1 sequence: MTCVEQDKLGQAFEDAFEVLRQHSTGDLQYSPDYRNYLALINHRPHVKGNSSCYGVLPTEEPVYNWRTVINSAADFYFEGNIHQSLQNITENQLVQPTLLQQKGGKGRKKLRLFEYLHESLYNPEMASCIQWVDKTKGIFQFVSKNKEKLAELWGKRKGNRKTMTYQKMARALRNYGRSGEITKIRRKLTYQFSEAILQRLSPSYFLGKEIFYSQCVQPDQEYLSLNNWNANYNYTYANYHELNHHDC
# Summary of the method: as §1
# ELK4 = target: T2, ELK4 (Homo sapiens, UniProt P28324-2 1-405); conditions: protein: recombinant; tags: N-terminal GST; dsDNA, one strand shown
# T2 sequence: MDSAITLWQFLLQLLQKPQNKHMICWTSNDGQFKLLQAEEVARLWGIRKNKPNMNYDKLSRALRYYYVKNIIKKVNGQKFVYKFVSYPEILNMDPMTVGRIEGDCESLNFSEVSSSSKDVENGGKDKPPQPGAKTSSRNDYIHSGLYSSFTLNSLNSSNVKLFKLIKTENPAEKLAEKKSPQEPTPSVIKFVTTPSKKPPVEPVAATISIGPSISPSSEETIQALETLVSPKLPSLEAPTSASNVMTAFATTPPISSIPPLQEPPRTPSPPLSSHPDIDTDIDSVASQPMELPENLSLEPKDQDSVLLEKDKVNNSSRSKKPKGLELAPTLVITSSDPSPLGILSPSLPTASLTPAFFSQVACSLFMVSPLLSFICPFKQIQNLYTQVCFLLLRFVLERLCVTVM
# Summary of the method: as §1
# ETV3 = target: T3, ETV3 (Homo sapiens, UniProt P41162-2 1-143); conditions: protein: recombinant; tags: N-terminal GST; dsDNA, one strand shown
# T3 sequence: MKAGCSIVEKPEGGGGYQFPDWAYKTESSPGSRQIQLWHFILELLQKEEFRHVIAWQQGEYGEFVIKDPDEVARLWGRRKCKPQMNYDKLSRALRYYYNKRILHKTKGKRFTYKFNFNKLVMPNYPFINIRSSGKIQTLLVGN
# Summary of the method: as §1
# ELK1 = target: T4, ELK1 (Homo sapiens, UniProt P19419 1-428); conditions: protein: recombinant; tags: N-terminal GST; dsDNA, one strand shown
# T4 sequence: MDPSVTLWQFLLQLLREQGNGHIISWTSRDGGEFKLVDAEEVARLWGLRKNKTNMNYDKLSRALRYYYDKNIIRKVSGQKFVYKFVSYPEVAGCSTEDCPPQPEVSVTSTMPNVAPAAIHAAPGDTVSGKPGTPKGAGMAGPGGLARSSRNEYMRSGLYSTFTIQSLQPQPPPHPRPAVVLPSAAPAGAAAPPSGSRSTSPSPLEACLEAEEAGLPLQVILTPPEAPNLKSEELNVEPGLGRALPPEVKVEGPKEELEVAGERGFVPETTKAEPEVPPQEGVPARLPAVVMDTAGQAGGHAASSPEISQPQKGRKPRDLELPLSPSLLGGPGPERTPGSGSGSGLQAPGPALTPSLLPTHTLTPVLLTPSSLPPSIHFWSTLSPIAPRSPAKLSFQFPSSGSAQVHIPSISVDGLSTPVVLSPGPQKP
# Summary of the method: as §1
# ERG = target: T5, ERG (Homo sapiens, UniProt P11308 1-479); conditions: protein: recombinant; tags: N-terminal GST; dsDNA, one strand shown
# T5 sequence: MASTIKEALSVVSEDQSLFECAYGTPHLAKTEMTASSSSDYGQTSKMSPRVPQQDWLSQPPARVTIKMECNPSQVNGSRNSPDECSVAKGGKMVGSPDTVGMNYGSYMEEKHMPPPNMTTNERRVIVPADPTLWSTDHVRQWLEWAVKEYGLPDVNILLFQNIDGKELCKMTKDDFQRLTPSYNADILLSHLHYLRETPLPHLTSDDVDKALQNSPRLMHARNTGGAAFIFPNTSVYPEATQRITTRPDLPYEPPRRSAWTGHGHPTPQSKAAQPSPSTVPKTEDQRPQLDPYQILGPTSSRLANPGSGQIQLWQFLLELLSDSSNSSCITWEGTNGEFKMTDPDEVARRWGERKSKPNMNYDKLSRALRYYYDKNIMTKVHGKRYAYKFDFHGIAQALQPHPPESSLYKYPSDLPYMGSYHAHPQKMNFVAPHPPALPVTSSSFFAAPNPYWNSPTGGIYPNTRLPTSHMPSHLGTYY
# Summary of the method: as §1
# ELF1 = ELF1 (Homo sapiens, UniProt P32519 1-619); conditions: protein: recombinant; tags: N-terminal GST; dsDNA, one strand shown
# Summary of the method: as §1
# EHF = target: T6, EHF (Homo sapiens, UniProt Q9NZC4 1-300); conditions: protein: recombinant; tags: N-terminal GST; dsDNA, one strand shown
# T6 sequence: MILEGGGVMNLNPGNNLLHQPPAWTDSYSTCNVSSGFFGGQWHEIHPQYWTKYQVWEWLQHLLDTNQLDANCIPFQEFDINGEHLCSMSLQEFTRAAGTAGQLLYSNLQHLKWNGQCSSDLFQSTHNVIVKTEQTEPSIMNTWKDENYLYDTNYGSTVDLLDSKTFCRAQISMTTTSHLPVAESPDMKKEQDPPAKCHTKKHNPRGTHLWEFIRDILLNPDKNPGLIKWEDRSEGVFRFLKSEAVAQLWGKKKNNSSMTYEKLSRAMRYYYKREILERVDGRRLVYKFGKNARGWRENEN
# Summary of the method: as §1
# SPIB = SPIB (Homo sapiens, UniProt Q01892 1-262); conditions: protein: recombinant; tags: N-terminal GST; dsDNA, one strand shown
# Summary of the method: as §1
# ELK3 = target: T7, ELK3 (Homo sapiens, UniProt P41970 1-407); conditions: protein: recombinant; tags: N-terminal GST; dsDNA, one strand shown
# T7 sequence: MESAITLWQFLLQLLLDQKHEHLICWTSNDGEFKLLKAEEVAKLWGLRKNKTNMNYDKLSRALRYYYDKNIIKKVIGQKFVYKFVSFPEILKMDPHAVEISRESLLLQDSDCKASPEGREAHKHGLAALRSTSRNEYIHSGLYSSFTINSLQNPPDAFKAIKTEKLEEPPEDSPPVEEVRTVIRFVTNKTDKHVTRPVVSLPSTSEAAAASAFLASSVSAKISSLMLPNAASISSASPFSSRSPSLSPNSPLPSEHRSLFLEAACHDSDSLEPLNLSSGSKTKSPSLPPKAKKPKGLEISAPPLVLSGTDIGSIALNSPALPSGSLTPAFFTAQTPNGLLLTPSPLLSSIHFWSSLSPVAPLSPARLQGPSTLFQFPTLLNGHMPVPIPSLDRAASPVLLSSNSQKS
# Summary of the method: as §1
# ETV2 = target: T8, ETV2 (Homo sapiens, UniProt O00321 1-342); conditions: protein: recombinant; tags: N-terminal GST; dsDNA, one strand shown
# T8 sequence: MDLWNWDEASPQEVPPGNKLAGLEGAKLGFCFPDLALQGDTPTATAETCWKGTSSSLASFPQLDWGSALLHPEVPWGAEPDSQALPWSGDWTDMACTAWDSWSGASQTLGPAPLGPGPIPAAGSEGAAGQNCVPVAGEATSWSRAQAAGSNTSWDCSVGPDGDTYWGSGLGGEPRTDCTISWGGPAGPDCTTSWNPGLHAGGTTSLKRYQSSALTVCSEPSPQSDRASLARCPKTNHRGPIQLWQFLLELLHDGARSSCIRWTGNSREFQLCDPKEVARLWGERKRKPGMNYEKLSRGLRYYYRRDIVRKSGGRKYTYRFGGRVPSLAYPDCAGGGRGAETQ
# Summary of the method: as §1
# ELF3 = target: T9, ELF3 (Homo sapiens, UniProt P78545 1-371); conditions: protein: recombinant; tags: N-terminal GST; dsDNA, one strand shown
# T9 sequence: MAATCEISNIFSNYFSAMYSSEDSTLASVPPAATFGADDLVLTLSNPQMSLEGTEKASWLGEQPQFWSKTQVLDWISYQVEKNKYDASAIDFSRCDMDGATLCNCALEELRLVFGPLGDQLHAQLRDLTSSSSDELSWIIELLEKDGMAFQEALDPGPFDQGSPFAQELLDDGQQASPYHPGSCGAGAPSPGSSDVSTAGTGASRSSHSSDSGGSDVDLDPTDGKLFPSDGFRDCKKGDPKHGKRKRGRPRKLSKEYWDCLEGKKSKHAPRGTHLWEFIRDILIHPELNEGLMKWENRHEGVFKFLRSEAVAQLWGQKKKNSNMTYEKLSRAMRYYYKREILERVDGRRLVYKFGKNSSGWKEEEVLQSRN
# Summary of the method: as §1
# ETV1 = ETV1 (Homo sapiens, UniProt P50549 1-477); conditions: protein: recombinant; tags: N-terminal GST; dsDNA, one strand shown
# Summary of the method: as §1
# ERF = target: T10, ERF (Homo sapiens, UniProt P50548 1-548); conditions: protein: recombinant; tags: N-terminal GST; dsDNA, one strand shown
# T10 sequence: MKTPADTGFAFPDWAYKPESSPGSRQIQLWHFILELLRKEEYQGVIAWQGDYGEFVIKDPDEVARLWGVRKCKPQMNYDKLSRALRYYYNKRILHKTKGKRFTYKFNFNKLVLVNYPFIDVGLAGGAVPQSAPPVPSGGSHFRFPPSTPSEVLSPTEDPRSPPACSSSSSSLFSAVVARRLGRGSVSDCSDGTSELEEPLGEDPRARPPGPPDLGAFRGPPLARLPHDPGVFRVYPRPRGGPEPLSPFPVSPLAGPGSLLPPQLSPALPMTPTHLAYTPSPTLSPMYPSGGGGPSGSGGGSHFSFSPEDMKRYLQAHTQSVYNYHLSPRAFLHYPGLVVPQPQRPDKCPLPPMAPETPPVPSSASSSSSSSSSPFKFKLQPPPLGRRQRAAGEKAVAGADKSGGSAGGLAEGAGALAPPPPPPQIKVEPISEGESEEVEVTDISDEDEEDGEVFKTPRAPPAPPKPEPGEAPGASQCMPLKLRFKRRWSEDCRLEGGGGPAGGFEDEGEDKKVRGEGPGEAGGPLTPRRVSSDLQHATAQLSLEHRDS
# Summary of the method: as §1
# ETS2 = target: T11, ETS2 (Homo sapiens, UniProt P15036 1-469); conditions: protein: recombinant; tags: N-terminal GST; dsDNA, one strand shown
# T11 sequence: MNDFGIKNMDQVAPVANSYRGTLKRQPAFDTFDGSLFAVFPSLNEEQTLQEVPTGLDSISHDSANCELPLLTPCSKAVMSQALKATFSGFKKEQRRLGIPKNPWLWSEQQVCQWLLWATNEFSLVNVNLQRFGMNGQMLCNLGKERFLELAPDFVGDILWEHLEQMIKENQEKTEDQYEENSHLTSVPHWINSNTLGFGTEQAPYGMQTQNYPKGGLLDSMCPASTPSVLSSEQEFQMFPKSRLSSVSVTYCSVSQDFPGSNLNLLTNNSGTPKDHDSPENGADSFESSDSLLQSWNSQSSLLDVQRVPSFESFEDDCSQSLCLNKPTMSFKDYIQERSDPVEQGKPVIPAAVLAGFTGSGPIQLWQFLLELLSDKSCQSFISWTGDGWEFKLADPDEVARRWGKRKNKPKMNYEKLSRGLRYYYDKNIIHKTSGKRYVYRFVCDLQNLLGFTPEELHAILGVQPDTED
# Summary of the method: as §1
# HSF1, sequence (Q00613 whole entry, the tested form may be a part): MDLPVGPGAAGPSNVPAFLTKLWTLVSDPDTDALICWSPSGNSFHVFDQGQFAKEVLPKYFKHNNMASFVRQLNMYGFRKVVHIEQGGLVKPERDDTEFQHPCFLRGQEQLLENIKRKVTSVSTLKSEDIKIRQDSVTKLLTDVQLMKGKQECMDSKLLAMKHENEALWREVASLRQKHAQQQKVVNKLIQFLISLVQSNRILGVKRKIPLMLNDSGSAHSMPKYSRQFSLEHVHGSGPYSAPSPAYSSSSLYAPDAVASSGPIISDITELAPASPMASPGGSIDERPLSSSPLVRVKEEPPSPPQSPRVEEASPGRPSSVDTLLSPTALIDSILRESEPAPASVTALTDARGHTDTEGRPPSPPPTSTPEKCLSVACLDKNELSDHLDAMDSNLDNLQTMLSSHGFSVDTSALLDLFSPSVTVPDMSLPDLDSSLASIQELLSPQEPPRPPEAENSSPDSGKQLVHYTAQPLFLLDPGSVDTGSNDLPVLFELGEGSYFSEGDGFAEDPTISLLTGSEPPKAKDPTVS
# SPIB, sequence (Q01892 whole entry): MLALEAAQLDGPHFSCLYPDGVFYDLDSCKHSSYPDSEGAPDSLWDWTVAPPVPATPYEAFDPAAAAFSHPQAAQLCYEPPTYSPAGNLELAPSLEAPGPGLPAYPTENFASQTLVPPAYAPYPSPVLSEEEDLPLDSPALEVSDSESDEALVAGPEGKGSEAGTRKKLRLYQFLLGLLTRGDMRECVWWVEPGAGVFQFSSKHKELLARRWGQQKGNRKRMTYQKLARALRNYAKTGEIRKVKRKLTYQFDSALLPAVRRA
# ETV1, sequence (P50549 whole entry): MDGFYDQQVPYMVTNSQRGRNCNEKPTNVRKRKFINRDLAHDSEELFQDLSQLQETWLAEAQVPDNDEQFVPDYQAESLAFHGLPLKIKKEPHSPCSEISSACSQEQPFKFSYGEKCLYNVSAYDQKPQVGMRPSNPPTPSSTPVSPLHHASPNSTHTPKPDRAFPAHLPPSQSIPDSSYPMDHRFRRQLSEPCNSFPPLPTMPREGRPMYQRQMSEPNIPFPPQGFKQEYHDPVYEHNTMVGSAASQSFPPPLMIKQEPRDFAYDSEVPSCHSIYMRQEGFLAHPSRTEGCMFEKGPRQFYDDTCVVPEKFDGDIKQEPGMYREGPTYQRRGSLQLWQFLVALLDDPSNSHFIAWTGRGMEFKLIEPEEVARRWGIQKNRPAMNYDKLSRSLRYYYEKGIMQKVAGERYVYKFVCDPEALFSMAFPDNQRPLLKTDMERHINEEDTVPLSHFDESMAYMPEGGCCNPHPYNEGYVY
# ELF1, sequence (P32519 whole entry): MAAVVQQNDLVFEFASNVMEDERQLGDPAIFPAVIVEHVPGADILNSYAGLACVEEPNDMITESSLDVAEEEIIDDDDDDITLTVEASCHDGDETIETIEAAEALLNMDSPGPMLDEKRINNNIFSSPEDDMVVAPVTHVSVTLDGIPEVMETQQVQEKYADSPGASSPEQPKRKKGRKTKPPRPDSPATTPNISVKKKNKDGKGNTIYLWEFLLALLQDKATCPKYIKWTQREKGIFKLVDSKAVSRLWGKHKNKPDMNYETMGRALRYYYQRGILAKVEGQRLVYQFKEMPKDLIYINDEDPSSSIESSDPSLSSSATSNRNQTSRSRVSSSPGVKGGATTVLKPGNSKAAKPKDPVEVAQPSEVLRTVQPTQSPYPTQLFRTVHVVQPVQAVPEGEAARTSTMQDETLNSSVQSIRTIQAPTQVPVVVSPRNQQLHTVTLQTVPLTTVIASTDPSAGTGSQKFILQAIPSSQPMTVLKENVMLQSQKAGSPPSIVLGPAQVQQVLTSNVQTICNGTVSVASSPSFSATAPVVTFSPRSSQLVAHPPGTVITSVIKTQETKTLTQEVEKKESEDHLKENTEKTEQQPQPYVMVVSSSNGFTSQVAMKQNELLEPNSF
sequence,measurement,setting,value
AGGTTC,binding signal,HSF1,"1.18 fold enrichment (6-mer frequency, TF over GST control)"
GAGAAG,binding signal,HSF1,"1.22 fold enrichment (6-mer frequency, TF over GST control)"
GATCGA,binding signal,HSF1,"1.07 fold enrichment (6-mer frequency, TF over GST control)"
GTGGAA,binding signal,SPI1,"1.15 fold enrichment (6-mer frequency, TF over GST control)"
same,binding signal,HSF1,"1.23 fold enrichment (6-mer frequency, TF over GST control)"
same,binding signal,SPIC,"1.02 fold enrichment (6-mer frequency, TF over GST control)"
same,binding signal,ELK4,"1.06 fold enrichment (6-mer frequency, TF over GST control)"
same,binding signal,ETV3,"1.02 fold enrichment (6-mer frequency, TF over GST control)"
CGCAAA,binding signal,ELK1,"1.01 fold enrichment (6-mer frequency, TF over GST control)"
same,binding signal,ERG,"1.04 fold enrichment (6-mer frequency, TF over GST control)"
same,binding signal,ELF1,"1 fold enrichment (6-mer frequency, TF over GST control)"
same,binding signal,EHF,"1.03 fold enrichment (6-mer frequency, TF over GST control)"
same,binding signal,SPI1,"1.05 fold enrichment (6-mer frequency, TF over GST control)"
same,binding signal,SPIB,"1.02 fold enrichment (6-mer frequency, TF over GST control)"
same,binding signal,ELK3,"1.08 fold enrichment (6-mer frequency, TF over GST control)"
same,binding signal,HSF1,"1.01 fold enrichment (6-mer frequency, TF over GST control)"
same,binding signal,SPIC,"1.02 fold enrichment (6-mer frequency, TF over GST control)"
same,binding signal,ELK4,"1.03 fold enrichment (6-mer frequency, TF over GST control)"
same,binding signal,ETV2,"1.07 fold enrichment (6-mer frequency, TF over GST control)"
same,binding signal,ELF3,"1.13 fold enrichment (6-mer frequency, TF over GST control)"
same,binding signal,ETV1,"1.11 fold enrichment (6-mer frequency, TF over GST control)"
same,binding signal,ERF,"1.1 fold enrichment (6-mer frequency, TF over GST control)"
same,binding signal,ETS2,"1.06 fold enrichment (6-mer frequency, TF over GST control)"
GAAGGT,binding signal,HSF1,"1.14 fold enrichment (6-mer frequency, TF over GST control)"
CATAGA,binding signal,HSF1,"1.15 fold enrichment (6-mer frequency, TF over GST control)"

# Reference: PMC7862700, “An all-to-all approach to the identification of sequence-specific readers for epigenetic DNA modifications on cytosine”
